Activity calls are given as the source filed them.
Experiments:
[1] = optical density shifts of acrAB sulA E. coli – strain DRC41, OD650, 48 h, E. coli filamentation inducer project, primary screen (AID 1152); conditions: higher = more signal, called active from +8 up or from −8 down;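 note: E. coli MC1000 strain DRC41 lacking acrAB efflux pump and sulA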
[2] = probe aLefty1 binding on compound microarray – biochemical, small-molecule microarray, 635/667 nm fluorescence, primary screen (AID 1153); conditions: higher = more signal;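 note: score merges spot fluorescence with signal-to-noise ratio from the scanned slide images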
[3] = plasmodial surface anion channel blockers, osmotic lysis – cell-based, P. falciparum Indochina, OD700, 1 h, primary screen (AID 1154); conditions: P. falciparum Indochina infected RBC osmotic lysis, higher = more signal, called active from +8 up or from −8 down
[4] = plasmodial surface anion channel blockers, osmotic lysis – cell-based, P. falciparum Indochina, OD700, 2 h, primary screen (AID 1155);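 note: lysis reports solute entry through the parasite surface anion channel PSAC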; conditions: P. falciparum Indochina infected erythrocytes, higher = more signal, called active from +8 up or from −8 down
[5] = changes in parasitized red cell lysis, either direction – P. falciparum Indochina, OD700, 3 h, PSAC antagonist project, primary screen (AID 1156); conditions: P. falciparum-infected erythrocytes, osmotic lysis, higher = more signal, called active from +8 up or from −8 down
[6] = plasmodial surface anion channel blockers, osmotic lysis – cell-based, P. falciparum Indochina, OD700, 18 h, primary screen (AID 1157); conditions: P. falciparum Indochina infected erythrocytes, osmotic lysis OD700, 18 h; higher = more signal, called active from +8 up or from −8 down
[7] = S6 kinase pathway phospho-S6 level changes – cell-based, A549, cytoblot, luminescence, serum-stimulated, primary screen (AID 1158); conditions: 5 h, higher = more signal;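 note: serum-stimulated A549 lung adenocarcinoma cells; signal is phosphorylated S6 detected by cytoblot immunostaining with HRP secondary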
[8] = biological target: NADPH oxidase 2 (Homo sapiens) (UniProt P04839); experiment: compounds shifting NOX2 Amplex Red fluorescence – cell-based, HEK293-NOX2, PMA-stimulated, NOX inhibitor project, primary screen (AID 1159); conditions: 45 min, higher = more signal, called active from +8 up or from −8 down; note: test concentration not given here
Chain of NADPH oxidase 2 (Homo sapiens) (P04839 whole entry, looked up): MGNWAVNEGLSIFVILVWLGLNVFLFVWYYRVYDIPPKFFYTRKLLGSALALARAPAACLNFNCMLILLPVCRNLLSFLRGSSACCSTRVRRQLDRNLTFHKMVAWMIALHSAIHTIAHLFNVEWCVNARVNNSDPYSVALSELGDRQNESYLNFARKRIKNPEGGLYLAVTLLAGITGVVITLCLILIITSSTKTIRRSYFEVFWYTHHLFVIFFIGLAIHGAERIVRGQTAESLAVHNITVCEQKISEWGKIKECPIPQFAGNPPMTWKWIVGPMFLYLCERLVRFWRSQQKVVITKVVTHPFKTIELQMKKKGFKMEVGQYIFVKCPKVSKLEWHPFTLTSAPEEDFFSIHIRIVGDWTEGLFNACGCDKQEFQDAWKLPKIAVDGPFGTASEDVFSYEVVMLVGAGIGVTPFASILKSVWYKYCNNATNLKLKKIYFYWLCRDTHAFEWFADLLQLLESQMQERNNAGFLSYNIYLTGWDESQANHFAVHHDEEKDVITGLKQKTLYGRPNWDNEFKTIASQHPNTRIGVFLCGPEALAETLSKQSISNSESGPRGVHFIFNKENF

[9] = biological target: NADPH oxidase 4 (Homo sapiens) (UniProt Q9NPH5); experiment: compounds shifting NOX4 Amplex Red fluorescence – cell-based, HEK293-NOX4, tetracycline-induced, NOX inhibitor project, primary screen (AID 1160); conditions: HEK293-NOX4, Amplex Red H2O2 fluorescence, 45 min; higher = more signal, called active from +8 up or from −8 down
Chain of NADPH oxidase 4 (Homo sapiens) (Q9NPH5 whole entry, looked up): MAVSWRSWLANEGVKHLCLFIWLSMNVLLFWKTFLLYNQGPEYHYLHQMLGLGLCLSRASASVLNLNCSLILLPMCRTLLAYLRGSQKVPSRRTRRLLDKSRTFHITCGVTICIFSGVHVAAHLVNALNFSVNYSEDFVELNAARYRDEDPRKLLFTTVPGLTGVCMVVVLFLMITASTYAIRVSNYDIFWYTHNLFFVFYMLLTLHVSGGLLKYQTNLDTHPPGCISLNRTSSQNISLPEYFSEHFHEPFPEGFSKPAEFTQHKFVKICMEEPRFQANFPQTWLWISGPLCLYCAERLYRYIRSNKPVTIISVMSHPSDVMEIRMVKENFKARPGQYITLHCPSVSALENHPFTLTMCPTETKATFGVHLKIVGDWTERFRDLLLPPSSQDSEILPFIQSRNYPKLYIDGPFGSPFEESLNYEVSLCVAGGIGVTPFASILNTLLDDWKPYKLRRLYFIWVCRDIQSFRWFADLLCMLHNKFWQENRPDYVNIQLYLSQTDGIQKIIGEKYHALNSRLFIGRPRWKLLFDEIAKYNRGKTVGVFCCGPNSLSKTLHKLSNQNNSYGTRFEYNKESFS

[10] = biological target: NADPH oxidase 5 (Homo sapiens) (UniProt Q96PH1); experiment: compounds shifting NOX5 Amplex Red fluorescence – cell-based, HEK293-NOX5, NOX inhibitor project, primary screen (AID 1161); conditions: HEK293-NOX5, ionomycin, 45 min, higher = more signal
Chain of NADPH oxidase 5 (Homo sapiens) (Q96PH1 whole entry, looked up): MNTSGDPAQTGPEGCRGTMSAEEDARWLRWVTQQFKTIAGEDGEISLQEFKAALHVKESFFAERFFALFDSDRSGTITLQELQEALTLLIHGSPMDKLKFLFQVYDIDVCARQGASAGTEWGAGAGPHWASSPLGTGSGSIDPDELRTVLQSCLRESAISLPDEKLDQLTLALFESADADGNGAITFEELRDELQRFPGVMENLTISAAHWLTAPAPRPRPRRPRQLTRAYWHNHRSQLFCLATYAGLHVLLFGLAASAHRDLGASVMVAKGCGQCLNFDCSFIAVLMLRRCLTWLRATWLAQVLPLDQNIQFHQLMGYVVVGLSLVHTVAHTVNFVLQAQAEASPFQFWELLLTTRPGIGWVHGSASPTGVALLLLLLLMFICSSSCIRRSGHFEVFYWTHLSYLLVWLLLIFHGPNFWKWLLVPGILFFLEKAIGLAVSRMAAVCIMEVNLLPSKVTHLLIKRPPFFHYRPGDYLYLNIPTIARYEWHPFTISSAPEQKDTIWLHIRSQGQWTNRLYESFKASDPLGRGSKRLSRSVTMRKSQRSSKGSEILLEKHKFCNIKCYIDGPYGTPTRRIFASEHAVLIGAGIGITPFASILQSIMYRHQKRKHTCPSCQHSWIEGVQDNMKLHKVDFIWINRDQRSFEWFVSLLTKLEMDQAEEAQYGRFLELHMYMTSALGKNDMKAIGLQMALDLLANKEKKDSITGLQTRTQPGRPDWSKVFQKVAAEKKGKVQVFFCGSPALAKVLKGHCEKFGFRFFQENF

[11] = compound effects on lung adenocarcinoma cell viability – A549, calcein-AM fluorescence, 48 h, basal, profiling panel (AID 1162); conditions: higher = more signal; note: test concentration not given here
[12] = compound effects on differentiated 3T3-L1 adipocyte viability – cell-based, 3T3-L1 adipocytes, calcein-AM fluorescence, 48 h, basal, profiling panel (AID 1163); conditions: 3T3-L1 adipocytes viability, higher = more signal; note: test concentration not given here
[13] = compound effects on hepatocellular carcinoma cell viability – HepG2, calcein-AM fluorescence, 48 h, basal, profiling panel (AID 1164); conditions: higher = more signal; note: test concentration not given here
[14] = compound effects on multiple myeloma cell viability – MM1S, calcein-AM fluorescence, 48 h, basal, profiling panel (AID 1165); conditions: higher = more signal; note: test concentration not given here
[15] = calcein-AM signal in unstimulated myeloma cells – cell-based, calcein-AM fluorescence, 48 h, PK04 Diversity Set, profiling panel (AID 1166); conditions: RPMI8226 myeloma viability, higher = more signal;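 note: cells grown under basal conditions without added stimulus; test concentration not given here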
[16] = JC-1 mitochondrial signal, unstimulated HepG2 cells – cell-based, JC-1 fluorescence, 24 h, 100 nL compound, profiling panel (AID 1167); conditions: HepG2 mitochondrial potential, higher = more signal; note: test concentration not given here
[17] = JC-1 mitochondrial signal, unstimulated adipocytes – cell-based, JC-1 fluorescence, 3T3-L1 adipocytes, 24 h, 100 nL compound, profiling panel (AID 1168); conditions: JC-1 mitochondrial fluorescence, higher = more signal, called active from +8 up or from −8 down; note: test concentration not given here
[18] = JC-1 mitochondrial signal, unstimulated myeloma cells – cell-based, JC-1 fluorescence, RPMI8226, 24 h, 100 nL compound, profiling panel (AID 1169); conditions: JC-1 mitochondrial potential fluorescence, higher = more signal; note: test concentration not given here
[19] = JC-1 mitochondrial signal, unstimulated MM1S myeloma – cell-based, JC-1 fluorescence, 24 h, 100 nL compound, profiling panel (AID 1170); conditions: MM1S mitochondrial potential, higher = more signal; note: test concentration not given here
[20] = resazurin metabolic signal in A549 cells – cell-based, resazurin fluorescence, 24 h, PK04 Diversity Set, profiling panel (AID 1171); conditions: A549 viability, higher = more signal, called active from +8 up or from −8 down; note: test concentration not given here

Compound	z-score [1]	composite z-score [2]	z-score [3]	z-score [4]	z-score [5]	z-score [6]	z-score [7]	z-score [8]	z-score [9]	z-score [10]	z-score [11]	z-score [12]	z-score [13]	z-score [14]	z-score [15]	z-score [16]	z-score [17]	z-score [18]	z-score [19]	z-score [20]
CCCC[C@H]1OB(O)C[C@H]2C1=C(COc1ccccc1)C[C@H]1C(=O)N(Cc3ccccc3)C(=O)[C@H]12	-0.288 (inactive)	0.179	6.03 (inactive)	1.38 (inactive)	0.0146 (inactive)	0.475 (inactive)	-0.056	-0.0336 (inactive)	0.143 (inactive)	0.245	0.358	0.488	-0.429	-1.09	-1.08	0.989	0.241 (inactive)	-0.163	-0.446	0.574 (inactive)
C[C@H]1C2[C@H](Cc3ccccc3)NC(=O)[C@]23C(=O)N[C@H](Cc2ccccc2)C(=O)N[C@H](Cc2ccccc2)C(=O)NC/C=C/CCC/C=C/C3[C@@H]2O[C@]12C (stereo not given in full)	0.655 (inactive)	-0.19	1.75 (inactive)	0.452 (inactive)	0.601 (inactive)	0.794 (inactive)	0.282	0.563 (inactive)	-0.312 (inactive)	0.875	0.144	1.58	-0.385	-1.01	-3.48	1.71	-0.77 (inactive)	-0.469	-1.08	-1.5 (inactive)
COc1cc(CO)cc(I)c1O[C@H]1C=C(C(=O)NCCO)C[C@@H](N(CCc2cccc(F)c2)C(=O)CCC2CCCC2)[C@@H]1O	-0.429 (inactive)	0.437	16.3 (active)	3.94 (inactive)	4.42 (inactive)	1.53 (inactive)	-0.165	1.47 (inactive)	0.145 (inactive)	-2.23	-1.5	2.06	-2.23	-3.19	-4.28	-1.09	0.525 (inactive)	-1.2	-1.96	-2.26 (inactive)
O=C1O[C@H](c2ccccc2)[C@H](c2ccccc2)N2[C@H]1[C@@H](C(=O)Nc1nc3ccccc3s1)[C@]1(C(=O)Nc3ccc(C#CC4=CCCCC4)cc31)[C@H]2c1ccc(OCCO)cc1	-0.199 (inactive)	0.46	2.54 (inactive)	1.62 (inactive)	1.44 (inactive)	1.2 (inactive)	-0.686	1.92 (inactive)	0.266 (inactive)	0.0146	-0.641	1.07	-0.819	-1.69	-1.7	-3.34	0.256 (inactive)	-1.07	-1.8	0.18 (inactive)
C=CCOC(=O)[C@@H]1[C@H]2C(=O)O[C@H](c3ccccc3)[C@H](c3ccccc3)N2[C@H](c2ccc(OCCOC(=O)[C@H]3C[C@H]4C(=O)N[C@@H](CCCC[N+](C)(C)C)C(=O)N4[C@H]3c3cccc(OCCO)c3)cc2)[C@@]12C(=O)Nc1ccc(I)cc12	-0.398 (inactive)	0.173	7.62 (inactive)	2.35 (inactive)	1.59 (inactive)	1.28 (inactive)	0.0621	1.68 (inactive)	0.615 (inactive)	1.33	-0.299	0.194	-0.872	-0.135	0.437	-0.984	1.07 (inactive)	-0.742	-1.24	-0.166 (inactive)
C=CCN1Cc2ccccc2C[C@@]2(COC(c3ccc(OCCCO)cc3)=N2)C1=O	0.754 (inactive)	0.121	22.7 (active)	5.46 (inactive)	5.11 (inactive)	0.985 (inactive)	-0.14	-5.73 (inactive)	-1.35 (inactive)	-3.28	0.386	0.72	0.741	-3.59	-2.52	1.32	0.94 (inactive)	-0.988	-2.19	-1.56 (inactive)
C=CCC(OC(C)=O)[C@@H]1[C@@H](N(Cc2cc3ccccc3o2)C(=O)c2cccc3ccccc23)c2cc(OCCCO)ccc2N1C(=O)Cc1ccc2ccccc2c1 (stereo not given in full)	-0.288 (inactive)	-0.0547	2.06 (inactive)	0.231 (inactive)	-0.336 (inactive)	0.332 (inactive)	0.778	0.39 (inactive)	-1.46 (inactive)	-2.19	0.206	0.753	0.381	0.791	-1.08	2.07	-0.858 (inactive)	0.313	-0.963	-1.05 (inactive)
COc1ccc([Si](C)(C)[C@@H]2[C@@H](CCO)O[C@]3(C(=O)N(Cc4cccc(N5CCCCC5=O)c4)c4ccccc43)[C@H]2C)cc1	-0.402 (inactive)	0.236	5.77 (inactive)	2.69 (inactive)	0.703 (inactive)	2 (inactive)	-0.549	-2.79 (inactive)	-0.322 (inactive)	1.54	-0.86	0.161	-1.7	-2.75	-1.65	-1.94	0.128 (inactive)	-1.02	-1.43	-0.55 (inactive)
C[N+](C)(C)CCCC[C@@H]1NC(=O)[C@H]2C[C@@H](C(=O)O)[C@@H](c3cccc(OCCO)c3)N2C1=O	-0.0215 (inactive)	1.69	1.15 (inactive)	0.729 (inactive)	-1.43 (inactive)	0.252 (inactive)	0.743	0.114 (inactive)	0.0916 (inactive)	0.986	0.244	-0.552	0.438	0.797	0.91	2.37	-0.448 (inactive)	-0.741	-0.631	-0.141 (inactive)
CCOC(=O)C1=CC[C@@H](c2ccccc2)N(S(=O)(=O)c2ccc(C)cc2)[C@H]1c1ccc(C#N)cc1	-1.38 (inactive)	0.161	1.92 (inactive)	0.858 (inactive)	0.224 (inactive)	0.705 (inactive)	-0.882	0.428 (inactive)	-1.1 (inactive)	0.0836	0.423	-0.574	-0.178	-0.306	-0.973	0.51	-1.12 (inactive)	0.124	-0.725	1.39 (inactive)
COC(=O)[C@@]1(Cc2ccc(OC)cc2)[C@H]2c3cc(C(=O)N(C)C)n(Cc4ccc(OC)c(OC)c4)c3C[C@H]2CN1C(=O)c1ccccc1	-1.86 (inactive)	1.14	2.55 (inactive)	0.807 (inactive)	0.804 (inactive)	1.23 (inactive)	-0.574	0.178 (inactive)	1.13 (inactive)	2.18	-1.72	-0.204	-1.18	-1.32	-2.07	0.297	-1.29 (inactive)	-0.605	-1.11	-1.35 (inactive)
CC(C)NC(=O)[C@@]1(c2ccc([N+](=O)[O-])cc2)CC(=O)N(C(C)C)[C@@H]1c1ccc(CO)cc1	1.58 (inactive)	-0.82	1.93 (inactive)	-0.672 (inactive)	-0.641 (inactive)	-0.945 (inactive)	1.31	-0.379 (inactive)	0.354 (inactive)	0.0654	1.19	0.63	0.959	0.385	1.38	0.763	0.481 (inactive)	-1.03	-0.228	-1.1 (inactive)
O=C1O[C@@H](c2ccccc2)[C@@H](c2ccccc2)N2[C@@H](c3ccccc3OCCO)[C@]3(C(=O)Nc4ccc(C#CC5(O)CCCCCC5)cc43)[C@@H](C(=O)NC[C@H](O)c3ccccc3)[C@H]12	-0.95 (inactive)	1.38	1.87 (inactive)	1.98 (inactive)	-1.02 (inactive)	1.49 (inactive)	-0.308	2.02 (inactive)	0.973 (inactive)	2.17	-0.724	0.737	-3.6	-3.31	-4.17	-1.14	0.986 (inactive)	-0.935	-1.98	-2.91 (inactive)
Cc1cccc(/C=C/C=O)c1	0.595 (inactive)	-0.0479	0.118 (inactive)	-0.557 (inactive)	0.565 (inactive)	-0.212 (inactive)	-0.57	-0.0862 (inactive)	0.0658 (inactive)	1.56	0.175	-0.49	0.486	-0.127	-0.46	0.895	0.898 (inactive)	-0.691	-0.313	0.0956 (inactive)

— PubChem BioAssay
